Data on 13 molecules can be found in PubChem BioAssay (NCI).

This is part of a sample that, as a whole, favours compounds with a hit. Of some 83,000 tested, about 20% had one in any assay.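 Note: values are percent growth. 100 is the growth of untreated cells, values between 100 and 0 indicate rising inhibition; between -100 and 0 indicates cell death.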 Unmarked numbers belong to inactive results. Active and inactive are the calls of the source. Rule for the calls: active = growth percent below 10; inactive = the rest.

Some test systems named below: HCT-15 colon; HT29 colon; SNB-75 CNS; SNB-19 CNS; U251 CNS; PC-3 prostate; SK-MEL-5 melanoma; UACC-62 melanoma; LOX IMVI melanoma; SK-MEL-28 melanoma.
Assay in all cases: NCI-60 one-dose screen, 48 h (100 = growth as untreated, 0 = no growth, -100 = all killed)
Common to all, as to settings: 10 µM unless noted

With `Cc1nc2sccn2c1-c1nnc(SCc2ccccc2)o1`, the growth in the assay with HCT-15 colon is 89.2%; in the assay with HT29 colon, 85.6%; in the assay on SNB-75 CNS, 106%; in the assay with SNB-19 CNS, 80.6%; with U251 CNS, 82.8%; with PC-3 prostate, 82%. The growth with SK-MEL-5 melanoma was 90%; with UACC-62 melanoma it was 80.2%; with LOX IMVI melanoma it was 92.7%; with SK-MEL-28 melanoma it was 94.8%.

On to `O=C(CSc1nnc(-c2ccc(-c3nc4ccc(Cl)cc4[nH]3)cc2)o1)Nc1ccc(Br)cc1`, for which the growth is 18.6% in the assay on HCT-15 colon; 28.6% with HT29 colon; 46% in the assay with SNB-75 CNS; -17.5% (active) with SNB-19 CNS; -89.8% (active) with U251 CNS; -29.1% (active) in the assay with PC-3 prostate. Also, the growth is -6.99% (active) in the assay on SK-MEL-5 melanoma, -53.4% (active) in the assay with UACC-62 melanoma, -100% (active) in the assay on LOX IMVI melanoma and -80.6% (active) with SK-MEL-28 melanoma.

Regarding `N#C/C(=C1/C(=O)Nc2ccccc21)c1nnc(NC(=O)c2ccc(-n3c(=O)[nH]c4ccccc4c3=O)cc2)s1`, the growth was 14.8% in the assay on HCT-15 colon; 26.9% in the assay with HT29 colon; 79.5% with SNB-75 CNS; 51.1% with SNB-19 CNS; 37.5% with U251 CNS; 31.8% in the assay with PC-3 prostate. Also, the growth in the assay on SK-MEL-5 melanoma was 10.3%; in the assay with UACC-62 melanoma, 42%; in the assay on LOX IMVI melanoma, 0.591% (active); with SK-MEL-28 melanoma, 34.4%.

Regarding `CCCCCCCCc1ccc(C(=O)Nc2cccc(O)c2)cc1`, the growth is 47.4% in the assay on HCT-15 colon; 78.7% with HT29 colon; 103% with SNB-75 CNS; 83% in the assay with SNB-19 CNS; 77.5% with U251 CNS; 52.4% with PC-3 prostate. Moreover, the growth in the assay with SK-MEL-5 melanoma is 46.6%; in the assay with UACC-62 melanoma, 69.4%; with LOX IMVI melanoma, 64.7%; in the assay on SK-MEL-28 melanoma it was 83.4%.

With `N#CCc1nnc(NC(=O)c2ccc(-n3c(=O)[nH]c4ccccc4c3=O)cc2)s1`, the growth is 97.1% with HCT-15 colon; 116% in the assay on HT29 colon; 86.8% with SNB-75 CNS; 94.6% in the assay with SNB-19 CNS; 106% in the assay with U251 CNS; 105% in the assay on PC-3 prostate. Also, the growth with SK-MEL-5 melanoma is 102%; in the assay with UACC-62 melanoma, 86.8%; in the assay with LOX IMVI melanoma, 90.5%; with SK-MEL-28 melanoma it was 103%.

For `CCOC(=O)c1ccc(NC(=S)NC(=O)c2ccc(NC(=O)C(C)C)cc2OC)cc1`, the growth in the assay with HCT-15 colon is 23.6%; with HT29 colon, 68.2%; in the assay with SNB-75 CNS it was 51.1%; in the assay on SNB-19 CNS it was 57.7%; in the assay on U251 CNS, 63.4%; in the assay with PC-3 prostate, 18%. Besides, the growth is -69% (active) with SK-MEL-5 melanoma, 30.2% in the assay on UACC-62 melanoma, 45.6% with LOX IMVI melanoma and 50.8% with SK-MEL-28 melanoma.

On to `Cc1ccc(C2CC(c3ccc(S(=O)(=O)NCCNc4nc(N(C)C)nc(N5CCOCC5)n4)cc3)=Nc3c(N)nc(N)nc3N2)cc1` (stereo not given), for which the growth is 44.5% in the assay with HCT-15 colon; 17.9% with HT29 colon; 59.5% in the assay on SNB-75 CNS; 57.3% with SNB-19 CNS; 50.6% in the assay with U251 CNS; 27.9% in the assay with PC-3 prostate. For the same molecule, the growth with SK-MEL-5 melanoma is 34.5%; with UACC-62 melanoma it was 71.1%; in the assay on LOX IMVI melanoma, 17.7%; in the assay on SK-MEL-28 melanoma, 71.1%.

As to `CC1=C(C(=O)OC(C)C)C(c2ccc(O)cc2)NC(=O)N1` (stereo not given), the growth with HCT-15 colon was 105%; in the assay on HT29 colon, 107%; with SNB-75 CNS, 115%; in the assay with SNB-19 CNS, 95%; in the assay with U251 CNS it was 103%; in the assay with PC-3 prostate, 92.1%. The growth in the assay with SK-MEL-5 melanoma was 107%; in the assay with UACC-62 melanoma, 95.4%; in the assay on LOX IMVI melanoma it was 98%; in the assay on SK-MEL-28 melanoma, 112%.

As to `COc1cc(NC(=O)C(C)C)ccc1C(=O)NC(=S)Nc1ccc(S(N)(=O)=O)cc1`, the growth with HCT-15 colon was 108%; in the assay on HT29 colon, 101%; in the assay with SNB-75 CNS, 95.5%; with SNB-19 CNS, 80.8%; in the assay on U251 CNS, 72%; in the assay with PC-3 prostate, 115%. Besides, the growth is 114% in the assay with SK-MEL-5 melanoma, 96.2% with UACC-62 melanoma, 102% in the assay with LOX IMVI melanoma and 114% with SK-MEL-28 melanoma.

With `Cc1ccc2nc(NC(=O)Nc3cccc(Cl)c3)sc2c1`, the growth is 92% with HCT-15 colon; 104% in the assay on HT29 colon; 108% with SNB-75 CNS; 103% with SNB-19 CNS; 111% in the assay on U251 CNS; 92.4% in the assay with PC-3 prostate. For the same molecule, the growth with SK-MEL-5 melanoma was 97.2%; in the assay on UACC-62 melanoma, 91.2%; in the assay with LOX IMVI melanoma, 88.1%; with SK-MEL-28 melanoma, 112%.

Turning to `Cc1cc(C(NC(=O)CCCCCNc2cccc3c2C(=O)N(C2CCC(=O)CC2=O)C3=O)c2cccc(N(C)C)c2)c(O)c2ncccc12` (stereo not given), the growth in the assay with HCT-15 colon is 8.01% (active); in the assay with HT29 colon, 28.6%; in the assay with SNB-75 CNS, 32.9%; in the assay with SNB-19 CNS it was 10.1%; in the assay with U251 CNS it was 17.6%; in the assay with PC-3 prostate it was 7.35% (active). The growth with SK-MEL-5 melanoma was -70.1% (active); with UACC-62 melanoma, -6.03% (active); with LOX IMVI melanoma, 0.535% (active); in the assay on SK-MEL-28 melanoma it was 10.7%.

Turning to `COc1cc2cc(C(=O)N3C[C@@H](CCl)c4c3cc(OC(=O)N(C)CCSSCCN3CCOCC3)c3ccccc43)[nH]c2c(OC)c1OC`, the growth with HCT-15 colon is -11.1% (active); in the assay on HT29 colon, -10% (active); in the assay with SNB-75 CNS, -74.6% (active); in the assay on SNB-19 CNS, -99.6% (active); in the assay with U251 CNS it was -24.1% (active); with PC-3 prostate, -12.2% (active). For the same molecule, the growth with SK-MEL-5 melanoma was -46.5% (active); in the assay on UACC-62 melanoma, -80.3% (active); with LOX IMVI melanoma, -69.2% (active); with SK-MEL-28 melanoma, -60.7% (active).

`N#Cc1c(NC(=O)N2CCOCC2)n(-c2ccc(OC(F)(F)F)cc2)c2cc(F)ccc12`: the growth in the assay on HCT-15 colon was 95.5%; with HT29 colon, 90%; in the assay on SNB-75 CNS it was 140%; in the assay on SNB-19 CNS, 117%; with U251 CNS, 98.8%; in the assay on PC-3 prostate, 83.9%. Further, the growth with SK-MEL-5 melanoma is 82.4%; with UACC-62 melanoma, 73.2%; in the assay with LOX IMVI melanoma, 102%; in the assay with SK-MEL-28 melanoma it was 89.5%.
